# Assay outcomes from PubChem BioAssay.
# Cycloheximide cs = Cycloheximide Counterscreen for Small Molecule Inhibitors of Shiga Toxin | cell reporter, cycloheximide protein synthesis inhibition counterscreen | max response, % | 300,000 tested, 12% active; in the data active = max response mostly above about 13%, no sharp cut-off; inactive = mostly below about 14%; also: read at 38.3 µM for the half of the compounds with a filed dose; 0% is about no effect
# TbPYK inhibitor = qHTS of Trypanosoma Brucei Inhibitors | pyruvate kinase (Trypanosoma brucei), Q57TT1 | TbPYK enzyme, Kinase-Glo Plus ATP luminescence, 45 min | Potency, µM (doses to about 76.8 µM), inactives show top-dose activity, negative = inhibition, usual class: inhibitors | 410,000 tested, 0.12% active | AID 624173, 2012; also: potency is read from the fitted curve at half-maximal effect; % is scaled to controls: 0 for no effect and ±100 for the full control effect; nearly all actives have a fitted effect of over 50% in size
#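 Activity of T. brucei pyruvate kinase was followed by Kinase-Glo Plus luminescence after the enzyme reacted 45 min at room temperature with 130 uM ADP (final) and substrate. Test compounds were added before ADP at multiple concentrations.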
# LmPK inhibitor = qHTS Assay for Inhibitors of Leishmania Mexicana Pyruvate Kinase (LmPK) | Q27686 | purified LmPK, Kinase-Glo ATP luminescence, 1 h | Potency, µM (titrated, usually from 57.5 µM), for inactives: at the highest dose activity change, negative = inhibition, actives largely listed as inhibitors | 290,000 tested, 0.37% active; also: potency is read from the fitted curve at half-maximal effect; % is scaled to controls: 0 for no effect and ±100 for the full control effect
# Target sequence (Q27686 whole entry, looked up): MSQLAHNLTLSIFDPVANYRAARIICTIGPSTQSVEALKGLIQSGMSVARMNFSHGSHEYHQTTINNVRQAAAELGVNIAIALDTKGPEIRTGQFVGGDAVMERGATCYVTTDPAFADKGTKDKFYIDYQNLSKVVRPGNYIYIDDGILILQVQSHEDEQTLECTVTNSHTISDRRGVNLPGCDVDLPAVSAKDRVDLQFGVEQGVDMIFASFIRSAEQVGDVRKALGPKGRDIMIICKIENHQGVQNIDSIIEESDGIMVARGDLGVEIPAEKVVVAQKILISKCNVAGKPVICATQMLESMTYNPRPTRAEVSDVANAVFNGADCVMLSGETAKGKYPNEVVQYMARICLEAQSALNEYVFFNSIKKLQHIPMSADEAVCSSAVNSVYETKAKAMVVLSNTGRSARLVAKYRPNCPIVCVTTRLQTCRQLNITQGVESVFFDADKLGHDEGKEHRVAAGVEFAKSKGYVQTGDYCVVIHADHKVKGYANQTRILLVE
#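 Purified LmPK (0.1 nM) with 0.5 mM PEP and 0.1 mM ADP in imidazole buffer pH 7.2 with MgCl2/KCl, 1 h at room temperature. ATP formed was read by luciferase luminescence and normalized to no-enzyme and uninhibited controls.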
# SARS PLpro yeast = qHTS of Yeast-based Assay for SARS-CoV PLP; S. cerevisiae expressing SARS-CoV PLpro, growth rescue; Potency, µM (doses to about 32.9 µM), for inactives: top-dose activity, positive = growth rescue, most hits filed as activators; 330,000 tested, 0.19% active; calls by dose curve; also: potency is read from the fitted curve at half-maximal effect; 0% is about no effect; nearly all actives have a fitted effect of over 55% in size
# Shiga inhibitor = A qHTS for Small Molecule Inhibitors of Shiga Toxin | Vero cells, Shiga toxin protein synthesis inhibition reporter | inhibition, % at 38.7 µM | 290,000 tested, 9.2% active; in the data active = inhibition mostly above about 28%, no sharp cut-off; inactive = mostly below about 43%; also: 0% is about no effect
# NS1 inh = qHTS Assay for Inhibitors of Influenza NS1 Protein Function; AID 2326, 2010; 270,000 tested, 0.4% active; Potency, µM (doses to about 46.1 µM), without a hit: top-dose activity, positive = more growth; calls by dose curve; also: potency is read from the fitted curve at half-maximal effect; actives are rising curves; nearly all actives have a fitted effect of over 50% in size
#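 OD600 was taken as the measure of yeast growth restored by compound in an NS1-expressing S. cerevisiae strain. Cells had been washed out of glucose medium and diluted 1:100 into galactose -URA medium, pH 6.0.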
# Numbers without * were called inactive; ? = inconclusive; / = no result given; [ ] = dose if it differs, or a comment. Only a selection was taken, and hits are over-represented in it overall. Unless noted, calls follow the shape of the dose curve; as a rule, active = well fitted curve in the direction sought with a large enough effect; inconclusive = small, poorly fitted or top-dose-only effect, or another doubt; inactive = no such curve, though single readings can be large; an effect the other way counts as inactive or inconclusive.
SMILES,Cycloheximide cs,TbPYK inhibitor,LmPK inhibitor,SARS PLpro yeast,Shiga inhibitor,NS1 inh
Oc1ccc(Br)cc1-c1cc(-c2ccccc2Cl)[nH]n1,19*,-21%,-6%,0%,42*,-1%
CCOc1ccc(Nc2nc(N)c(C(=O)c3ccccc3Cl)s2)cc1,/,-1%,/,/,/,/
CCCCCC(=O)Nc1ccc(Cl)cn1,39*,1%,-2%,-2%,61*,3%
O=C(Nc1ccc(Br)cc1)c1cnc[nH]1,39*,6%,-2%,-2%,64*,2%
Cn1c(NCc2c[nH]c3ccccc23)nc2ccccc21,15*,-7%,-8%,25%,70,3%
COc1cccc(C(=O)c2ncc(C(F)(F)F)cc2Cl)c1,28,-7%,-1%,-1%,34*,/
O=C(O)c1cc(N/N=C/c2ccc(-c3ccc(F)cc3)o2)ccc1Cl,46*,0%,2%,1%,152*,0%
CN1CCN(C2CN(Cc3ccc(F)cc3)S(=O)(=O)C2)CC1 (centres undefined),/,1%,/,/,/,/
Cc1ccc(C2NC(=O)c3c(sc4c3CCN(C)C4)N2)s1 (centres undefined),33*,-18%,-4%,-6%,67*,24%
N#Cc1c(Nc2ccccc2)sc(C(=O)c2ccccc2)c1N,8,-6%,0%,-9%,12,?
Cc1ccc2c(c1)N(C(=O)CCC(=O)NCc1cccc(F)c1)CC(C)O2 (centres undefined),/,0%,/,/,/,/
COc1ccccc1Nc1nc2ccc(Cl)cc2nc1-n1nc(C)cc1C,/,1%,/,/,/,/
CCn1cnc2c(=O)oc3ccc(S(=O)(=O)N4CCN(c5cc(C)ccc5C)CC4)cc3c21,/,-2%,/,/,/,/
COc1ccc(/C=N/N2CCN(c3ccc(Cl)cc3)CC2)cc1,-2,?,0%,3%,/,18%
Cc1ccc2cccc(OCC(=O)c3cc(C)n(Cc4ccco4)c3C)c2n1,25*,/,-14%,2%,101,/
CCOC(=O)c1c(C)c(C(=O)Nc2ccc3c(c2)OCO3)c(C)n1C,14,-20%,0%,-2%,41*,-2%
CCc1ccc(NC(=O)CSc2nc(C)c(C(=O)Nc3ccccc3)c(-c3ccc(OC)c(OC)c3)c2C#N)cc1,/,-9%,/,/,/,/
Cc1ccc(-n2cc(CNCCN3CCOC3=O)c(-c3cccc(C)c3)n2)cc1,16*,10%,0%,-1%,54*,-4%
O=C(CSc1nnc(-c2ccccc2F)o1)N1CCCC1,26*,-12%,-6%,1%,86*,13%
O=C1C(Nc2ccccc2)=C/C(=N/S(=O)(=O)c2cccs2)c2ccccc21,11,-21%,-19%,-76%,16,-41%
O=C(CCSc1ccccc1)Nc1nc2c(s1)COc1ccccc1-2,-1,-14%,-5%,-7%,12,3%
CN(Cc1nccn1C)C(=O)c1ccc2nc(Cc3ccccc3F)oc2c1,55*,-12%,-4%,2%,69*,2%
CC(C)NC(=O)NC(=O)COc1ccc(Br)cc1Br,130*,-3%,3%,-13%,75*,-2%
COc1ccc(N/N=C(/N=Nc2nc(C)cc(=O)[nH]2)c2ccccc2)cc1,62*,-5%,-23%,?,91*,-46%
C=CCn1c(-c2csc3ccccc23)n[nH]c1=S,-2,?,11µM*,?,-12,-6%
SMILES,Cycloheximide cs,TbPYK inhibitor,LmPK inhibitor,SARS PLpro yeast,Shiga inhibitor,NS1 inh
CCCOc1ccc(/C=N/NC(=O)c2ccc(Cn3cc([N+](=O)[O-])cn3)o2)cc1,-3,-10%,-6%,5%,25,-5%
C[n+]1cccc(C(=O)N/N=C/c2ccc3c(c2)OCO3)c1,-6,2%,-6%,0%,-6,-4%
CN(C)CCN(C(=O)c1ccc(S(=O)(=O)N(C)C)cc1)c1nc2cc3c(cc2s1)OCCO3,22*,-6%,5%[11.5 µM],1%,41,/
C=CCn1c(O)c(C(C)=NCCc2ccccc2)c(=O)[nH]c1=O,10,5%,-4%,18%,-6,5%
CCc1ccccc1NC(=O)Nc1ccc(F)cc1,14*,1%,-17%,0%,31,-8%
Cc1nc2cc(NC(=O)N3CCCCC3)ccc2n1C,19*,4%,-2%,17%,44*,8%
COc1ccccc1N1CCN(/N=C/c2cccc(OC)c2O)CC1,11,-10%,-16%,1%,3,5%
CC1CCN(c2ccc(NC(=O)c3ccc(Br)o3)cc2)CC1,28*,-3%,-6%,3%,65*,2%
CCOc1ccc(-c2nc(-c3cccnc3)no2)cc1OCC,12*,7%,3%,-8%,41,-8%
CC(OC(=O)Cc1ccccc1[N+](=O)[O-])C(=O)NC(=O)NC1CCCCC1 (centres undefined),/,-18%,/,-5%,/,/
C/C(=N\n1c(C)nc2ccccc2c1=O)c1ccc(C)o1,-1,0%,1%,-1%,11,-1%
N#C/C(=C(/O)c1ccc(F)cc1)c1nc2ccccc2s1,20*,0%,-2%,-9%,20,-1%
Cc1ccc(C(=O)N(c2ccccn2)C(C)c2ccco2)cc1C (centres undefined),18*,1%,-7%,2%,0,-3%
CCn1c(SCc2ccccc2Cl)nc(=O)c2c(C(=O)OC)cc(C3CC3)nc21,/,1%,/,/,/,/
CCOC(=O)CC1COCCN1C(=O)c1cc(COc2ccc(F)cc2Cl)on1 (centres undefined),39*,6%,0%,-5%,61*,-25%
N#C/C(=C\c1cccnc1)c1ccc([N+](=O)[O-])cc1,5,3%,-3%,-13%,15,-9%
O=C(Nc1ccc(N2C(=O)C3CCCCC3C2=O)cc1Cl)c1cccs1 (centres undefined),18*,-1%,6%,-3%,31,/
CCC(=O)Nc1cnc(NC(=O)c2cccc(F)c2)cc1C,18,-16%,20µM*,-23%,66,-5%
CCc1ccccc1NC(=O)N1CCN(c2nnc(C)c3c(C)n(-c4ccccc4)nc23)CC1,/,-1%,/,/,/,/
NC(N)=NS(=O)(=O)c1ccc(N/C=C/C(=O)c2ccc(Cl)c(Cl)c2)cc1,2,-6%,-1%,0%,-10,3%
O=C(Nc1ccc(OCc2ccccc2)cc1)Nc1cccnc1,16,1%,0%,-1%,21,4%
c1ccc(CCNc2ncnc3ccccc23)cc1,49*,3%,-2%,-2%,57,-9%
Clc1ncnc2scc(C3COc4ccccc4O3)c12 (centres undefined),7,-9%,7%,-87%,21,-50%
O=C(Cc1ccccc1)N/N=C/c1cccc([N+](=O)[O-])c1,9.6*,3%,4%,-4%,12,/
